Experiments:
Assay in all cases: HT-SELEX; 20 mM HEPES pH 7, 140 mM KCl, 5 mM NaCl, 1 mM K2HPO4, 2 mM MgSO4, 100 uM EGTA, ZnSO4, 0.1% Tween20; room temperature, 1 h; high values mean tight binding
Conditions in all cases: protein: ivt; tags: eGFP (N-terminal); dsDNA, one strand shown
ZNF721 full-length = ZNF721 full-length (Homo sapiens, UniProt Q8TF20-2 1-923)
Summary of the method: (§1)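 Bead-immobilised tagged transcription factor (full-length or DNA-binding-domain fragment), made in HEK293 lysate or cell-free extract, was incubated with a randomized 40-base DNA library. Binding was for 1 h at room temperature in HEPES/KCl low-stringency buffer with Tween20. After washing and heat elution, bound DNA was PCR-amplified over successive cycles and Illumina-sequenced (~3 million 60 bp reads per sample). Binding signal is a relative k-mer count in selected reads; higher means tighter binding.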

ZNF721 DBD1 = ZNF721 DBD1 (Homo sapiens, UniProt Q8TF20-2 29-461)
Chain of ZNF721 DBD1 (Q8TF20 17-449): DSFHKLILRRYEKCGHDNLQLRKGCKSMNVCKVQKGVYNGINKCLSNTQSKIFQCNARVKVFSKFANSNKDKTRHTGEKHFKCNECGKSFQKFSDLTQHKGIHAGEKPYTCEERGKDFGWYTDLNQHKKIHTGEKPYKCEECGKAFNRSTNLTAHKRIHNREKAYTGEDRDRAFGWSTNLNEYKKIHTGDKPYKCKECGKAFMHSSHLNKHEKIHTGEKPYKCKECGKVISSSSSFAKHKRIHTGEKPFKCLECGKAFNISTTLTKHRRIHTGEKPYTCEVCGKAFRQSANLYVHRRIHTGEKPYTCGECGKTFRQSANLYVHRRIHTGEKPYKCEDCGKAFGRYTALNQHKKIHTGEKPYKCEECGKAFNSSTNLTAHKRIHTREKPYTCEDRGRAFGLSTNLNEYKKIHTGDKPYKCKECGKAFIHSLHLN
Summary of the method: as §1

ZNF721 DBD2 = ZNF721 DBD2 (Homo sapiens, UniProt Q8TF20-2 395-923)
Chain of ZNF721 DBD2 (Q8TF20 383-911): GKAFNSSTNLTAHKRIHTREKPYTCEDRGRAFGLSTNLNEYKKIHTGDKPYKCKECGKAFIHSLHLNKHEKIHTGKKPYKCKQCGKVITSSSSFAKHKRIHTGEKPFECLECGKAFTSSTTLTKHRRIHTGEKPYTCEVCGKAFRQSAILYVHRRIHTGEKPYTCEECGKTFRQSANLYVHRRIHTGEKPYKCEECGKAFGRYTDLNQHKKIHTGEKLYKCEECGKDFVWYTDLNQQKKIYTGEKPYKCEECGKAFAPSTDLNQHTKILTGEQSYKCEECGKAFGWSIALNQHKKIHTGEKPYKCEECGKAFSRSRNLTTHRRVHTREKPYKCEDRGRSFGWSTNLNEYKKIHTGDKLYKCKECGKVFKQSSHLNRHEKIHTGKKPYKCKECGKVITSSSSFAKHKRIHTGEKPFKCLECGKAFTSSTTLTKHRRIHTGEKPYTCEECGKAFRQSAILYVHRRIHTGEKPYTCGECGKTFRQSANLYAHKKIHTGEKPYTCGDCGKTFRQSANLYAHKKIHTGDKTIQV
Summary of the method: as §1

Chain of ZNF721 full-length (Q8TF20 other isoform, or with tags, fused parts or gaps): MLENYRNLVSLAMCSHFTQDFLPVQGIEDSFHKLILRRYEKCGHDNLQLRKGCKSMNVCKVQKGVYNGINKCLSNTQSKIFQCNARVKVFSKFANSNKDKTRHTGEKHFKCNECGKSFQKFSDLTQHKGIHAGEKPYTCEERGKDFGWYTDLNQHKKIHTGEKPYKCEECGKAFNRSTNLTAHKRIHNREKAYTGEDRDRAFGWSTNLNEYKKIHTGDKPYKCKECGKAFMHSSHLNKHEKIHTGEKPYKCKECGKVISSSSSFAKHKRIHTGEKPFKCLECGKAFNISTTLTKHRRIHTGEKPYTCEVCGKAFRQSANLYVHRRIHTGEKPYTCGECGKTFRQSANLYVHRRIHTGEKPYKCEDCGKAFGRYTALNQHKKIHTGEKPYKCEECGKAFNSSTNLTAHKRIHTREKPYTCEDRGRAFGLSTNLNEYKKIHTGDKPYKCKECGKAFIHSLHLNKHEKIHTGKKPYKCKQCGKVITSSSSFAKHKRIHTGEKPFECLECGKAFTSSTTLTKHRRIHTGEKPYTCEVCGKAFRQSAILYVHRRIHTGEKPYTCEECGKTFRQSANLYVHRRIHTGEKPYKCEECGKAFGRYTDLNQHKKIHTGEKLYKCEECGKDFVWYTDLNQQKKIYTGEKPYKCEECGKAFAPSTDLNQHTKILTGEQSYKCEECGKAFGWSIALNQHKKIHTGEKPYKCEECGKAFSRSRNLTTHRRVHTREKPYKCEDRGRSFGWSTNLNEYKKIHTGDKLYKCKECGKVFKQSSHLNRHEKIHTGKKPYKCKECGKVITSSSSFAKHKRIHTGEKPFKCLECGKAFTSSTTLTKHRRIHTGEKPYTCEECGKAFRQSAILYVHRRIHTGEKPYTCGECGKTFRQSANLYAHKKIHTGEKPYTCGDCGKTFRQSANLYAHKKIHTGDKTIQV

Sequence | binding signal (ZNF721 full-length) [relative 10-mer count] | binding signal (ZNF721 DBD1) [relative 10-mer count] | binding signal (ZNF721 DBD2) [relative 10-mer count]
CCCCACCACG | 0.11 | 0.0039 | 0.00623
CTCCCCCACC | 0.191 | 0.0104 | 0.00348
CCCAACCCAC | 0.149 | 0.0056 | 0.00515
CTCCCCACCA | 0.115 | 0.00596 | 0.00587
CCCACCCGAC | 0.114 | 0.00449 | 0.00479
AGGGGTGGGG | 0.2 | 0.00968 | 0.00372
CCCCCACTCC | 0.14 | 0.00665 | 0.00288
CCCTCACCAC | 0.104 | 0.00482 | 0.00587
GCCCCCCACC | 0.171 | 0.00693 | 0.00455
AAGCAGCATG | 0.115 | 0.0017 | 0.137
CACCCCCCGC | 0.132 | 0.00537 | 0.00635
CCCCCCACAC | 0.17 | 0.00656 | 0.00671
CCCCCTCCGC | 0.124 | 0.00725 | 0.00372
ACCCCCCACC | 0.257 | 0.0107 | 0.00491
GGGGGTGGGA | 0.205 | 0.0115 | 0.00312
CCCCCTCACC | 0.149 | 0.00624 | 0.00372
CTGCCCACCC | 0.102 | 0.00394 | 0.00216
GCTTCTTTCC | 0.103 | 0.0866 | 0.00156
ACCGCCCACC | 0.152 | 0.005 | 0.00204
CCTCCCTCCC | 0.179 | 0.00931 | 0.00479
CCAACCCCCC | 0.169 | 0.0056 | 0.00144
ACAAAAAAAG | 0.12 | 0.0121 | 0.0533
AAAAAAGCTC | 0.21 | 0.0749 | 0.00515
ACCCCACCCA | 0.173 | 0.00583 | 0.00419

Sequence | binding signal (ZNF721 full-length) [relative 10-mer count] | binding signal (ZNF721 DBD1) [relative 10-mer count] | binding signal (ZNF721 DBD2) [relative 10-mer count]
AAAAAGCATA | 0.182 | 0.0303 | 0.0372
AAAAAGCGTC | 0.108 | 0.0239 | 0.0102
CCACCCCGCC | 0.263 | 0.00894 | 0.00503
AAAAGCTGCA | 0.114 | 0.0533 | 0.00312
CCCGCCCTCC | 0.158 | 0.00803 | 0.0018
TAAAAAAGCA | 0.179 | 0.00816 | 0.114
AAGCGTCTCC | 0.163 | 0.084 | 0.0107
GCCCCCCCAC | 0.112 | 0.0055 | 0.00803
CCACCCTCAC | 0.103 | 0.00427 | 0.00791
AAAGCAGCGT | 0.371 | 0.00115 | 0.512
CCCGCCTCCC | 0.183 | 0.00954 | 0.00156
CCACCCCTAC | 0.112 | 0.00449 | 0.0036
AAAAAAAGCA | 0.612 | 0.037 | 0.246
CCCCCCCACC | 0.358 | 0.0144 | 0.00791
CTCCTCCCCC | 0.119 | 0.00633 | 0.00216
CCCTACCCCC | 0.153 | 0.0083 | 0.00587
ACCCACCCCT | 0.134 | 0.00541 | 0.00324
ACACCCACCC | 0.171 | 0.0105 | 0.00336
ACCCCCACCG | 0.102 | 0.00367 | 0.00336
AGCCCACCCC | 0.12 | 0.00583 | 0.0209
CCCCCTCGCC | 0.123 | 0.0061 | 0.00288
AAGCATACCC | 0.253 | 0.076 | 0.0243
GCCCGCCCCC | 0.106 | 0.00413 | 0.00132
CCTCCACCAC | 0.116 | 0.00564 | 0.00923

Sequence | binding signal (ZNF721 full-length) [relative 10-mer count] | binding signal (ZNF721 DBD1) [relative 10-mer count] | binding signal (ZNF721 DBD2) [relative 10-mer count]
CCCACACACC | 0.114 | 0.00449 | 0.00455
CCCTCCGCCC | 0.192 | 0.00936 | 0.00491
AAAACAAGCA | 0.157 | 0.00638 | 0.0831
CCCGCCGCCC | 0.194 | 0.00532 | 0.00192
CAACCCACCC | 0.171 | 0.00532 | 0.00623
CCCCCATCCC | 0.173 | 0.00638 | 0.00384
AAAAAAAAGC | 0.653 | 0.113 | 0.125
AAAAAGCAGA | 0.107 | 0.00183 | 0.0852
AAAAAGCAGC | 0.557 | 0.00835 | 0.477
CCGACCCCCC | 0.153 | 0.00541 | 0.00108
ACCGCCCCCC | 0.135 | 0.00642 | 0.00132
GGGGAGGGGA | 0.125 | 0.00674 | 0.0036
CAGCCCACCC | 0.151 | 0.00431 | 0.0841
CCCCCCCCTC | 0.167 | 0.00619 | 0.00324
AGGGCGGGGG | 0.14 | 0.0056 | 0.00276
AAAAAAGCGG | 0.11 | 0.0255 | 0.0279
CCCCCCCACG | 0.116 | 0.00399 | 0.00443
GCCCCTCCCC | 0.144 | 0.00596 | 0.00551
CCCGCGCCCC | 0.146 | 0.00505 | 0.0018
CAAACAAGCA | 0.102 | 0.00362 | 0.063
CCACCCCCCC | 0.32 | 0.0122 | 0.00336
CCCCCGCGCC | 0.116 | 0.00381 | 0.00336
GCCACCCCCA | 0.107 | 0.00326 | 0.00216
CCTCCCCCTC | 0.15 | 0.00807 | 0.00467

Sequence | binding signal (ZNF721 full-length) [relative 10-mer count] | binding signal (ZNF721 DBD1) [relative 10-mer count] | binding signal (ZNF721 DBD2) [relative 10-mer count]
AAAAAGCTAT | 0.425 | 0.225 | 0.00192
AGGGGTGGTG | 0.139 | 0.00532 | 0.00407
CTTTTTTTTA | 0.14 | 0.0207 | 0.0588
CCCTACCCCA | 0.11 | 0.00491 | 0.00395
CCAAAAAAAG | 0.124 | 0.00812 | 0.0564
CCAAAAAAAC | 0.106 | 0.0017 | 0.082
AGAAAAAACA | 0.12 | 0.00211 | 0.0902
ACCCCCCCCA | 0.154 | 0.005 | 0.00276
GGTGGGTGGA | 0.13 | 0.00615 | 0.00611
CCCCACCCGC | 0.186 | 0.00651 | 0.003
CAAAAAAAAG | 0.269 | 0.0321 | 0.108
GCACCCACCC | 0.107 | 0.00523 | 0.00479
AAAAAAAAAC | 0.134 | 0.00229 | 0.0808
GTGGGGTGGA | 0.103 | 0.00573 | 0.00539
GGGTGGGTGA | 0.104 | 0.00505 | 0.0012
AGCATGACCA | 0.152 | 0.00431 | 0.236
GCCCACCCAC | 0.168 | 0.0061 | 0.00983
CGAAAAAAAA | 0.137 | 0.0159 | 0.0695
CCTCCCCCCA | 0.18 | 0.00761 | 0.0036
CACACCCACC | 0.135 | 0.00651 | 0.00695
AAAAAAAGAA | 0.104 | 0.00867 | 0.0321
CCCACCCCCA | 0.28 | 0.0118 | 0.00647
ACCCCGCCCC | 0.188 | 0.00569 | 0.00192
AACAAGCAGC | 0.132 | 0.0039 | 0.0997

Sequence | binding signal (ZNF721 full-length) [relative 10-mer count] | binding signal (ZNF721 DBD1) [relative 10-mer count] | binding signal (ZNF721 DBD2) [relative 10-mer count]
GGGGTGGGCA | 0.11 | 0.00381 | 0.00395
CCCCCCCGAC | 0.115 | 0.00408 | 0.00288
AAAGCAGCCC | 0.134 | 0.00225 | 0.133
AAAAAAGCAG | 0.862 | 0.0227 | 0.588
GGTGGGGGGA | 0.186 | 0.00904 | 0.00407
TGGGTATGAA | 0.14 | 0.192 | 0.00108
ACGCCCCACC | 0.11 | 0.00271 | 0.00431
CCCACCCCAG | 0.114 | 0.00321 | 0.00156
AGCAGCATAC | 0.146 | 0.00179 | 0.164
CCGCCCCACC | 0.257 | 0.00894 | 0.00407
CACCCACCTC | 0.109 | 0.00518 | 0.00312
AAAAAGCGTA | 0.178 | 0.0453 | 0.0266
CCCCCCAACC | 0.194 | 0.00651 | 0.00707
CGCACCCCCC | 0.118 | 0.00463 | 0.00276
CGTCCCCCCC | 0.126 | 0.00619 | 0.00108
CTCCCCCTCC | 0.14 | 0.00784 | 0.00324
ATCCCACCCC | 0.123 | 0.00573 | 0.00168
ACCACCCTCC | 0.124 | 0.00523 | 0.00324
CCCACGACCC | 0.107 | 0.00564 | 0.0018
ACCGAAAAAA | 0.104 | 0.00949 | 0.0485
CCCCCCAGCC | 0.118 | 0.00505 | 0.00228
CCGCCCTCCC | 0.148 | 0.00642 | 0.00252
CCACCGCCCA | 0.131 | 0.00477 | 0.00575
CACCCACCGC | 0.103 | 0.00463 | 0.00455

From publication PMC13541613, “GHT-SELEX demonstrates unexpectedly high intrinsic sequence specificity and complex DNA binding of many human transcription factors”
